# Where “and” joins values, the source holds several entries; their conditions need not be identical. Equal entries are not always repeated. The campaign covered roughly 5,500 compounds. About 2,000 (36%) were called active. Roughly 18% stayed inconclusive and do not appear here. Rule as the data show it: active = normalized growth mostly below about 0.91 (no sharp cut-off); inconclusive = no clear call, values can overlap the other calls; inactive = mostly above about 0.92. The list shows a part of the results.
# Assay: chemical genetic growth profiling, strain panel (AID 1159580);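 also: tested at 20 µM; growth read once vehicle control cultures reached saturation at 30 °C; 1 = growth at the plate median or of vehicle wells; lower values mean less growth of the strain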
# Details: growth OD
smiles,measurement,setting,value
Cc1cc(O)c2c(c1)Cc1cccc(O)c1C2=O,normalized growth,"S. cerevisiae deletion strains, locus YAL013W, strain DEP1, stronger effect = lower value",0.978 (inactive)
same,normalized growth,"S. cerevisiae deletion strains, locus YBR021W, strain FUR4, stronger effect = lower value",1.09 (inactive)
same,normalized growth,"S. cerevisiae deletion strains, locus YBR229C, strain ROT2, stronger effect = lower value",1.02 (inactive)
same,normalized growth,"S. cerevisiae deletion strains, locus YCL029C, strain bik1, stronger effect = lower value",1.01 (inactive)
same,normalized growth,"S. cerevisiae deletion strains, locus YDL035C, strain GPR1, stronger effect = lower value",0.978 (inactive)
same,normalized growth,"S. cerevisiae deletion strains, locus YDL074C, strain BRE1, stronger effect = lower value",0.832 (inactive)
same,normalized growth,"S. cerevisiae deletion strains, locus YDL101C, strain DUN1, stronger effect = lower value",0.951 (inactive)
same,normalized growth,"S. cerevisiae deletion strains, locus YDL134C, strain PPH21, stronger effect = lower value",0.992 (inactive)
same,normalized growth,"S. cerevisiae deletion strains, locus YDL185W, strain tfp1, stronger effect = lower value",1 (inactive)
same,normalized growth,"S. cerevisiae deletion strains, locus YDL192W, strain arf1, stronger effect = lower value",1.02 (inactive)
same,normalized growth,"S. cerevisiae deletion strains, locus YDR101C, strain arx1, stronger effect = lower value",1.01 (inactive)
same,normalized growth,"S. cerevisiae deletion strains, locus YDR150W, strain NUM1, stronger effect = lower value",1.02 (inactive)
same,normalized growth,"S. cerevisiae deletion strains, locus YDR162C, strain NBP2, stronger effect = lower value",0.905 (inactive)
same,normalized growth,"S. cerevisiae deletion strains, locus YDR318W, strain mcm21, stronger effect = lower value",0.982 (inactive)
same,normalized growth,"S. cerevisiae deletion strains, locus YDR388W, stronger effect = lower value",0.998 (inactive)
same,normalized growth,"S. cerevisiae deletion strains, locus YDR502C, strain sam2, stronger effect = lower value",1 (inactive)
same,normalized growth,"S. cerevisiae deletion strains, locus YEL061C, strain CIN8, stronger effect = lower value",0.848 (active)
same,normalized growth,"S. cerevisiae deletion strains, locus YER110C, stronger effect = lower value",1.01 (inactive)
same,normalized growth,"S. cerevisiae deletion strains, locus YER155C, strain BEM2, stronger effect = lower value",1.02 (inactive)
same,normalized growth,"S. cerevisiae deletion strains, locus YER167W, strain BCK2, stronger effect = lower value",0.941 (inactive)
same,normalized growth,"S. cerevisiae deletion strains, locus YGL078C, strain dbp3, stronger effect = lower value",1.02 (inactive)
same,normalized growth,"S. cerevisiae deletion strains, locus YGL086W, strain mad1, stronger effect = lower value",0.979 (inactive)
same,normalized growth,"S. cerevisiae deletion strains, locus YGL248W, strain PDE1, stronger effect = lower value",0.958 (inactive)
same,normalized growth,"S. cerevisiae deletion strains, locus YGR078C, strain PAC10, stronger effect = lower value",0.979 (inactive)
same,normalized growth,"S. cerevisiae deletion strains, locus YGR135W, strain pre9, stronger effect = lower value",1.02 (inactive)
same,normalized growth,"S. cerevisiae deletion strains, locus YGR229C, strain SMI1, stronger effect = lower value",0.677 (active)
same,normalized growth,"S. cerevisiae deletion strains, locus YGR252W, strain gcn5, stronger effect = lower value",0.914 (inactive)
same,normalized growth,"S. cerevisiae deletion strains, locus YHR030C, strain SLT2, stronger effect = lower value",0.96 (inactive) and 1.05 (inactive)
same,normalized growth,"S. cerevisiae deletion strains, locus YHR079C, strain IRE1 (second series), stronger effect = lower value",1.02 (inactive)
same,normalized growth,"S. cerevisiae deletion strains, locus YHR079C, strain IRE1, stronger effect = lower value",1.04 (inactive)
same,normalized growth,"S. cerevisiae deletion strains, locus YHR094C, strain hxt1, stronger effect = lower value",1.01 (inactive)
same,normalized growth,"S. cerevisiae deletion strains, locus YHR129C, strain ARP1, stronger effect = lower value",0.926 (inactive)
same,normalized growth,"S. cerevisiae deletion strains, locus YHR200W, strain rpn10, stronger effect = lower value",1.05 (inactive)
same,normalized growth,"S. cerevisiae deletion strains, locus YIL066C, strain RNR3, stronger effect = lower value",0.717 (active)
same,normalized growth,"S. cerevisiae deletion strains, locus YIL073C, strain SPO22, stronger effect = lower value",0.898 (inactive)
same,normalized growth,"S. cerevisiae deletion strains, locus YIL125W, strain kgd1, stronger effect = lower value",0.998 (inactive)
same,normalized growth,"S. cerevisiae deletion strains, locus YIR030C, strain dcg1, stronger effect = lower value",1.1 [resistant] (active)
same,normalized growth,"S. cerevisiae deletion strains, locus YJL095W, strain BCK1, stronger effect = lower value",0.573 (active) and 1.05 (inactive)
same,normalized growth,"S. cerevisiae deletion strains, locus YJL134W, strain LCB3, stronger effect = lower value",1.01 (inactive)
same,normalized growth,"S. cerevisiae deletion strains, locus YJL168C, strain set2, stronger effect = lower value",1 (inactive)
same,normalized growth,"S. cerevisiae deletion strains, locus YJL187C, strain SWE1 (second series), stronger effect = lower value",0.742 (active)
same,normalized growth,"S. cerevisiae deletion strains, locus YJR043C, strain POL32, stronger effect = lower value",1.01 (inactive)
same,normalized growth,"S. cerevisiae deletion strains, locus YJR066W, strain TOR1, stronger effect = lower value",0.938 (inactive)
same,normalized growth,"S. cerevisiae deletion strains, locus YJR075W, strain HOC1, stronger effect = lower value",0.971 (inactive)
same,normalized growth,"S. cerevisiae deletion strains, locus YKL009W, strain mrt4, stronger effect = lower value",1.05 (inactive)
same,normalized growth,"S. cerevisiae deletion strains, locus YKL068W, stronger effect = lower value",1.02 (inactive)
same,normalized growth,"S. cerevisiae deletion strains, locus YKL085W, strain MDH1 (second series), stronger effect = lower value",1.03 (inactive)
same,normalized growth,"S. cerevisiae deletion strains, locus YKL085W, strain MDH1, stronger effect = lower value",1.03 (inactive)
same,normalized growth,"S. cerevisiae deletion strains, locus YKL190W, strain CNB1, stronger effect = lower value",0.995 (inactive)
same,normalized growth,"S. cerevisiae deletion strains, locus YKR001C, strain vps1, stronger effect = lower value",0.865 (active)
same,normalized growth,"S. cerevisiae deletion strains, locus YLR039C, strain RIC1, stronger effect = lower value",0.261 (active)
same,normalized growth,"S. cerevisiae deletion strains, locus YLR058C, strain SHM2, stronger effect = lower value",0.922 (inactive)
same,normalized growth,"S. cerevisiae deletion strains, locus YLR102C, strain apc9, stronger effect = lower value",1.05 (inactive)
same,normalized growth,"S. cerevisiae deletion strains, locus YLR113W, strain HOG1, stronger effect = lower value",1.05 (inactive)
same,normalized growth,"S. cerevisiae deletion strains, locus YLR262C, strain YPT6, stronger effect = lower value",0.517 (active)
same,normalized growth,"S. cerevisiae deletion strains, locus YLR268W, strain sec22, stronger effect = lower value",0.93 (inactive)
same,normalized growth,"S. cerevisiae deletion strains, locus YLR330W, strain CHS5, stronger effect = lower value",0.957 (inactive)
same,normalized growth,"S. cerevisiae deletion strains, locus YLR342W, strain FKS1 (second series), stronger effect = lower value",0.918 (inactive)
same,normalized growth,"S. cerevisiae deletion strains, locus YLR371W, strain rom2, stronger effect = lower value",1.02 (inactive)
same,normalized growth,"S. cerevisiae deletion strains, locus YLR418C, strain cdc73, stronger effect = lower value",0.902 (inactive)
same,normalized growth,"S. cerevisiae deletion strains, locus YML016C, strain PPZ1, stronger effect = lower value",0.999 (inactive)
same,normalized growth,"S. cerevisiae deletion strains, locus YML032C, strain rad52, stronger effect = lower value",0.906 (inactive)
same,normalized growth,"S. cerevisiae deletion strains, locus YML124C, strain tub3, stronger effect = lower value",1.03 (inactive)
same,normalized growth,"S. cerevisiae deletion strains, locus YMR078C, strain ctf18, stronger effect = lower value",0.974 (inactive)
same,normalized growth,"S. cerevisiae deletion strains, locus YMR223W, strain ubp8, stronger effect = lower value",1.06 (inactive)
same,normalized growth,"S. cerevisiae deletion strains, locus YMR307W, strain GAS1, stronger effect = lower value",0.874 (inactive)
same,normalized growth,"S. cerevisiae deletion strains, locus YNL067W, strain RPL9B, stronger effect = lower value",0.932 (inactive)
same,normalized growth,"S. cerevisiae deletion strains, locus YNL183C, strain NPR1, stronger effect = lower value",0.967 (inactive)
same,normalized growth,"S. cerevisiae deletion strains, locus YNL233W, strain BNI4, stronger effect = lower value",0.946 (inactive)
same,normalized growth,"S. cerevisiae deletion strains, locus YNL250W, strain rad50, stronger effect = lower value",0.962 (inactive)
same,normalized growth,"S. cerevisiae deletion strains, locus YNL271C, strain bni1, stronger effect = lower value",1.01 (inactive)
same,normalized growth,"S. cerevisiae deletion strains, locus YNL298W, strain CLA4, stronger effect = lower value",0.999 (inactive)
same,normalized growth,"S. cerevisiae deletion strains, locus YNL307C, strain MCK1, stronger effect = lower value",1 (inactive)
same,normalized growth,"S. cerevisiae deletion strains, locus YNL322C, strain KRE1, stronger effect = lower value",0.987 (inactive)
same,normalized growth,"S. cerevisiae deletion strains, locus YNR052C, strain pop2, stronger effect = lower value",0.949 (inactive)
same,normalized growth,"S. cerevisiae deletion strains, locus YOL006C, strain TOP1, stronger effect = lower value",0.261 (active)
same,normalized growth,"S. cerevisiae deletion strains, locus YOL012C, strain htz1",0.675 (inactive)
same,normalized growth,"S. cerevisiae deletion strains, locus YOL147C, strain pex11, stronger effect = lower value",1.05 (inactive)
same,normalized growth,"S. cerevisiae deletion strains, locus YOR061W, strain CKA2, stronger effect = lower value",0.995 (inactive)
same,normalized growth,"S. cerevisiae deletion strains, locus YOR069W, strain VPS5, stronger effect = lower value",0.951 (inactive)
same,normalized growth,"S. cerevisiae deletion strains, locus YOR136W, strain idh2, stronger effect = lower value",1 (inactive)
same,normalized growth,"S. cerevisiae deletion strains, locus YOR144C, strain elg1, stronger effect = lower value",1.06 (inactive)
same,normalized growth,"S. cerevisiae deletion strains, locus YOR184W, strain ser1, stronger effect = lower value",0.984 (inactive)
same,normalized growth,"S. cerevisiae deletion strains, locus YOR231W, strain MKK1, stronger effect = lower value",1.07 (inactive)
same,normalized growth,"S. cerevisiae deletion strains, locus YOR316C, strain cot1, stronger effect = lower value",1.06 (inactive)
same,normalized growth,"S. cerevisiae deletion strains, locus YPL055C, strain LGE1, stronger effect = lower value",0.753 (active)
same,normalized growth,"S. cerevisiae deletion strains, locus YPL241C, strain CIN2, stronger effect = lower value",0.982 (inactive)
same,normalized growth,"S. cerevisiae deletion strains, locus YPL256C, strain CLN2, stronger effect = lower value",1.09 (inactive)
same,normalized growth,"S. cerevisiae deletion strains, locus YPR119W, strain clb2, stronger effect = lower value",1.05 (inactive)
same,normalized growth,"S. cerevisiae deletion strains, locus YPR141C, strain kar3, stronger effect = lower value",1.02 (inactive)
same,normalized growth,"S. cerevisiae deletion strains, locus YPR163C, strain tif3, stronger effect = lower value",0.982 (inactive)
same,normalized growth,"S. cerevisiae deletion strains, locus YPR167C, strain met16, stronger effect = lower value",1.06 (inactive)
same,normalized growth,"S. cerevisiae deletion strains, strain wtn01, stronger effect = lower value",0.997 (inactive)
same,normalized growth,"S. cerevisiae strains, strain wild type, stronger effect = lower value",0.881 (active)

# Reference: PubChem BioAssay AID1159580 (chemical genetic matrix, 2015)
